Results taken from ChEMBL document CHEMBL4513216, “Probing the Open Global Health Chemical Diversity Library for Multistage-Active Starting Points for Next-Generation Antimalarials” (ACS Infect Dis, 2020).
Out of some 69,000 compounds screened, about 8,600 (12%) showed an effect of 50% or more. Shown is part of a subset that was picked to be rich in strong results.

test system: Plasmodium berghei; experiment: Screen against P. berghei liver stage (PbLuc), transformed with Luciferase, at 10uM; assay type: functional, HepG2; conditions: tested at 10 uM

Compound	INHIBITION [%]
Cc1ccc(C(=O)N2CCCS2(=O)=O)cc1Cl	21.1
CN(CC1CCOC1)c1ccc(Br)cn1 (centres undefined)	44.2
N#Cc1ccccc1OCCN1CCN(C(=O)C2CCCC2)CC1	65.6
CC(NCC1CCS(=O)(=O)CC1)c1cccc(OC(F)F)c1 (centres undefined)	2.97
Cc1c(C)n(Cc2ccncc2)c2nc3c(c(N)c12)CCCCC3	70.3
CCCc1nnc(NCCn2nc(C)c(Cl)c2C)o1	13.7
CS(=O)(=O)N1C[C@@H]2COC[C@H](C(=O)Nc3cnccn3)[C@@H]2C1	45.2
Cc1cc(C)n(CC2CCCCN2CC(=O)Nc2nncs2)n1 (centres undefined)	11.1
CC(C)N[C@@H]1CO[C@H](CNC(=O)c2ccccc2)[C@H]1O	-6.23
Cc1csc([C@@H]2C[C@@H]3CCN(Cc4cnn(C)c4)C[C@H]3O2)n1	-3.19
Cc1nnc(C(C)N2CCCN(Cc3ccc(C#N)cc3)CC2)o1 (centres undefined)	24
CN1CCN([C@H]2CCN(C(=O)c3cc(Cl)cn3C)C[C@H]2CCCO)CC1	64.3
COc1ccc(CN2CC[C@@H](O)[C@@H]2Cc2cnn(C)c2)cc1	33.4
O=C(C1CCOC1)N1CCC2(CC1)COC2 (centres undefined)	19.8
CCS(=O)(=O)CC(=O)Nc1ccccc1N1CCc2ccccc21	63.3
COCCn1ccc(=O)c(OCC(=O)Nc2cccc(Cl)c2)c1C	-21.2
c1cc(CN2CCCC(c3nnc(-c4cnccn4)o3)C2)ccn1 (centres undefined)	26.8
Cn1cccc1-c1nnc(C2(c3ccc4c(c3)OCO4)CCOCC2)o1	41.8
CCn1ccnc1CN1CCCN(C(=O)c2cnc(C)cn2)CC1	-4.16
COCCN1CCC2(CC1)CN(C(=O)N(C)C)c1ccc(C)cc12	26.2

Compound	INHIBITION [%]
CN1CCN(CCOc2ccc(NC(=O)c3ccc[nH]3)cc2)CC1	-23.5
CC(C)Cc1cc(NC(=O)c2cccnc2)n(C)n1	-10.6
CCN(CC)C(=O)Cn1cc(C(=O)NCCCc2scnc2C)nn1	56.3
O=C(c1ccc(F)c(F)c1)N1CCCSCC1CN1CCCC1 (centres undefined)	25.3
CC(NC1CCCC1)c1ccccc1-n1cccn1 (centres undefined)	-8.66
CCC(O)CN1CCN(C(=O)c2sccc2C(C)C)CC1 (centres undefined)	23.4
CN(C)CCN(C)c1nc(CCc2ccccc2)nc2c1cnn2C	-13.4
COCCS(=O)(=O)NCc1ccc(N(C)C)c(C)c1	2.65
Cc1nc(N2CCOCC2)ncc1-c1cc(O)nc(N2CCCC2)n1	-27.1
COc1ccc(OC)c(CCNC(=O)CCC2CCCO2)c1 (centres undefined)	38.3
Nc1cc2c(nn1)CCN(C(=O)c1cccnc1Oc1ccccc1)C2	-18.7
COC(=O)[C@@H](Nc1nc(C2CCCC2)nc2c1cnn2C)[C@@H](C)O	10.9
CCC1=NC(SCC(=O)c2ccc(OC)cc2)c2cc(CC)sc2N1 (centres undefined)	36.6
O=C(CCC1CCN(C2Cc3ccccc3C2)CC1)NCC1CCCO1 (centres undefined)	25.8
CCS(=O)(=O)N1Cc2ncn(CC3CC3)c2C(COC)C1 (centres undefined)	11.5
COc1ccc(N2CCOCC3(CCCN(c4cnccn4)C3)C2)cc1 (centres undefined)	53.9
Cc1cc(O)c(OCC(=O)/N=c2\[nH]c(C)c(C)s2)cn1	-69.4
N#Cc1cc(F)c(NCCc2ccc(F)cc2)c(F)c1	23.9
Cc1cn2c(=O)c(-c3ccnc(N[C@@H](C)CO)n3)cnc2s1	27.8
Cc1ccccc1OCCC(=O)NC(C)c1nnc2n1CCCCC2 (centres undefined)	28.8

Compound	INHIBITION [%]
Cc1ccsc1CNC(=O)Nc1ccn(CCN2CCOCC2)n1	64
CCN(CC)CCCN1CCN(c2nc(C)cnc2C)CC1	71.1
CCC(C(=O)NC(C)(C)C)n1ccc2ncccc2c1=O (centres undefined)	20.9
O[C@@]1(CNCC2(Cn3ccnc3)CC2)CCCN2CCCC[C@@H]21	-6.39
Cc1occc1C(=O)N1C[C@@H]2[C@@H](C1)OCC(=O)N2Cc1cccnc1	-6.23
COc1ccc(-c2cc(C3CCCCCN3S(C)(=O)=O)on2)cc1 (centres undefined)	12.725
Cn1c(N)c2c(=O)n(C)c(-c3ccc(Cl)cc3Cl)cc2c(C#N)c1=O	66
COCC1CN(C(=O)COc2ccccc2C)Cc2ncn(C)c21 (centres undefined)	-9.42
Cc1cccc(OCCC(=O)N(C)CCNS(C)(=O)=O)c1C	7.11
O=C1CN(Cc2nnc(-c3ccc(Br)cc3)o2)CCN1	10.8
Cc1nn(C)c(N(C)C)c1CNCCS(C)(=O)=O	-21.915
Cc1cc(NC(=O)N2CCOCC2)nn1-c1ccccc1Cl	33.4
O=C(NCCCN1CCOCC1)c1cc(-c2ccco2)[nH]n1	-26.5
CC(=O)N(Cc1ncc(C)o1)C1CCN(CCc2cccs2)C1 (centres undefined)	12.7
O=C(NC1CCN(c2ncccn2)CC1)c1sccc1C1CC1	39.7
Cc1cc2nc(CN(C)c3ccccc3)cc(=O)n2o1	12.9
Cc1c(F)cc(C(=O)O)cc1S(=O)(=O)Nc1ccccc1	20.265
Cn1cc(C(=O)N2CCN(Cc3cscn3)CC2)ccc1=O	-8.22
CCN1CCN(C(=O)NC(C)c2noc(-c3ccccc3)n2)CC1 (centres undefined)	51.1
